Results: PubChem BioAssay AID488835 (Broad Institute, 2010)
About 140 (10%) of roughly 1,400 compounds were called active.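 Rule for the calls: active = Half-maximal inhibitory dose from the fit at or below ten times the top valid tested dose; inconclusive = Invalid fit, or flat curve showing 30 to 70% inhibition; inactive = the rest.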 A selection follows. Entries with a potency or affinity are not part of this list.

The compounds below were run against Lysine-specific demethylase 4C (Homo sapiens) (UniProt Q9H3R0) (assay: inhibition of JMJD2C H3K9me3 demethylation – biochemical, DELFIA europium, cherry-picked samples, dose response (AID 488835;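 note: signal is the H3K9me2 demethylation product detected by a dimethyl-specific antibody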)). Details: GST-JMJD2C(1-420); series mostly up to 6 µM.
Lysine-specific demethylase 4C (Homo sapiens), sequence (Q9H3R0 1-420 limits assumed): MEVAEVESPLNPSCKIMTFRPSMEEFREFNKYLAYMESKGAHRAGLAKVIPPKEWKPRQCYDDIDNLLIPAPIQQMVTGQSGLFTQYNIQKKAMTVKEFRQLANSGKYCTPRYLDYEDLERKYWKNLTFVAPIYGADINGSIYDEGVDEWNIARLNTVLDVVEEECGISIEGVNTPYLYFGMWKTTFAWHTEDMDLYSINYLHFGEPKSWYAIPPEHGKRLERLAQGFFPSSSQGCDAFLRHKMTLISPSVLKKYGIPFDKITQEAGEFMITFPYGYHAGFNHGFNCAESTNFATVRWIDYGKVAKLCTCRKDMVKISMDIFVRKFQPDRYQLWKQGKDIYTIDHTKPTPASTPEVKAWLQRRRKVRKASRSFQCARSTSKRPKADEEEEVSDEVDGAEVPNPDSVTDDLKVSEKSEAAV

outcome, inactive:
O=C(Cn1c(=O)sc2ccccc21)NCc1ccco1
CS(=O)(=O)N(CCc1ccccc1)CC(=O)NCc1ccc(Cl)cc1
COc1ccccc1Nc1ncnc2ccccc12
Cc1ccc(NC(=O)CSc2cccc[n+]2[O-])c([N+](=O)[O-])c1
Cc1cc(C)cc(C(=O)N2CCC(C(N)=O)CC2)c1
O=C(/C=C/c1ccc2c(c1)OCO2)NCCS(=O)(=O)N1CCN(c2ccc(F)cc2)CC1
COc1ccc(NC(=O)O/N=C/c2ccccc2)cc1
O=C(N/N=C/c1ccccc1)c1c(O)c2ccccc2[nH]c1=O
CC(C)Cn1c(N)c(C(=O)COC(=O)c2c(O)c(Cl)cc(Cl)c2Cl)c(=O)n(C)c1=O
CC(=O)C[C@@H](O)CC(=O)[C@H]1OC(=O)CCCCCc2ccccc21
Cn1c(=N)n(CC(O)c2ccccc2)c2ccccc21 (stereo not drawn)
COc1cccc(NC(=O)COC(=O)c2ccc(S(=O)(=O)NCc3ccco3)cc2)c1
CSCCC(NS(=O)(=O)c1ccc(Cl)cc1)C(=O)O (stereo not drawn)
O=C(CSc1nc2ccccc2c(=O)n1Cc1ccc(C(=O)NC2CC2)cc1)NCc1ccco1
Cc1nnc(SCc2nc3ccccc3[nH]2)s1
CCCC(=O)Nc1nc2c(c(=O)[nH]1)CCCC2
COc1ccc(C(=O)N2CCC(C(=O)NCc3ccccn3)CC2)cc1
COc1ccc(N=Cc2cccc(C)c2O)cc1Cl
O=C(NC(=S)Nc1ccccn1)c1ccc([N+](=O)[O-])cc1
CN(C)c1ccc(C2Nc3ccccc3C(=O)N2CCN2CCNC2=O)cc1 (stereo not drawn)
COc1ccc(/C=C2\Sc3ccc(C(=O)N4CCCC4)cc3N(C)C2=O)cc1OC
Cc1ccc(NC(=O)CSc2nc3c(c(=O)[nH]2)CN(Cc2ccc(F)cc2)CC3)cc1C
CC(=O)c1ccc(O[C@@H]2O[C@H](CO)[C@@H](O)[C@H](O)[C@H]2O)cc1
O=c1cc(-c2ccc(O)c(O)c2)oc2c(C3O[C@H](CO)[C@@H](O)[C@H](O)[C@H]3O)c(O)cc(O)c12 (stereo partly drawn)
CC(C)n1cnc2c(NCc3ccccc3)nc(NCc3ccccc3)nc21
Cn1nnc(NC(=O)CSc2ccc(Cl)cc2)n1
Cc1cccn2c(=O)c(/C=N/O)c(N3CCCC3)nc12
Cc1ccc(NC(=O)CSc2ncc(S(=O)(=O)c3ccccc3)c(=O)[nH]2)cc1C
Cc1cc(C)nc(NCc2ccc(Cl)cc2)n1
Cn1c(=O)[nH]c(=O)c2c1nc(N1CCOCC1)n2CCc1ccccc1
COc1ccc(NC(=O)N(C)C[C@H]2Oc3c(NC(=O)C4CC4)cccc3C(=O)N([C@H](C)CO)C[C@@H]2C)cc1
Cc1occc1-c1nnc(SCC(=O)c2cc3ccccc3oc2=O)o1
Cc1ccc(CCNC(=O)C23C[C@H]4C[C@@H](C2)CC(n2nnc(C)n2)(C4)C3)cc1
CCOC(=O)c1oc2ccccc2c1COC(=O)C(C)NC(=O)c1ccco1 (stereo not drawn)
COc1cc(/C=N/N2CCN(c3ccccc3OC)CC2)ccc1O
COc1ccccc1-n1c(SCC(=O)N2CCCC2)nc2cccnc21
CCCn1nnnc1SCC(=O)NCc1ccc(OC)cc1
CCOC(=O)c1[nH]c(CSc2nnnn2-c2ccccc2C)c(C(=O)OCC)c1C
CCN(C[C@H]1N[C@@](C)(C(=O)OC)[C@H]2C(=O)N(Cc3ccccc3)C(=O)[C@@H]12)C(=O)Nc1ccc(Cl)cc1
CCC(=O)Nc1ccc(NC(=O)Cc2ccccc2)cn1
O=C(Cc1ccccc1)NNC(=O)c1cccs1
O=C(NC1(O)C(=O)c2ccccc2C1=O)c1c(Cl)cccc1Cl
CCC(C)[C@H](NC(=O)NCc1ccccc1Cl)C(=O)O (stereo partly drawn)
C#CCOCCOCCOCCNc1nc(N2CCN(C(=O)[C@H](CCC(=O)O)n3cc([C@@H](N)CCCCN)nn3)CC2)nc(N2CCN(C(=O)[C@H](CCC(=O)O)n3cc([C@@H](N)CCCCN)nn3)CC2)n1
Cc1sc2ncnc(OCC(=O)N3CCN(S(=O)(=O)c4ccc(Cl)cc4)CC3)c2c1C
Cc1onc(-c2c(F)cccc2Cl)c1C(=O)NC1CC1
COC(=O)c1ccc(-c2sc3nc(N4CCOCC4)c4c(c3c2N)CC(C)(C)OC4)o1
COc1cc(C(C(=O)NC2CCCCC2)N(Cc2cccs2)C(=O)Cc2c[nH]c3ccccc23)cc(OC)c1OC (stereo not drawn)
COc1ccc(C)cc1-n1nnnc1SC/C(O)=C(\C#N)c1nc2ccccc2[nH]1
CN1CCN(CC(=O)Nc2ccc(S(=O)(=O)N(C)C)cc2)CC1
CCOC(=O)c1cc2nc(Nc3ccc(OC)cc3)sc2s1
O=S(=O)(c1ccc2ccccc2c1)N(CC(O)COCc1ccco1)c1ccccc1 (stereo not drawn)
CCOc1cc(/C=C\c2[nH]c(=O)[nH]c(=O)c2[N+](=O)[O-])ccc1OC(C)CC (stereo not drawn)
O=C(CN1C(=O)c2ccccc2C1=O)NCC1COc2ccccc2O1 (stereo not drawn)
O=C(NC1CC2CCC1C2)C1COc2ccccc2O1 (stereo not drawn)
COc1ccc(C2/C(=C(/O)c3ccccc3)C(=O)C(=O)N2CCN2CCOCC2)c(OC)c1 (stereo not drawn)
COc1ccc(NC(=O)c2cccc(N3C(=O)C4CC=C(C)CC4C3=O)c2)c(OC)c1 (stereo not drawn)
CCC(=O)Nc1ccccc1Nc1cc(C#N)c(C#N)cc1[N+](=O)[O-]
O=[N+]([O-])c1ccccc1N/N=C\c1ccccc1Cl
Fc1cccc(/C=N/Nc2nc3ccccc3[nH]2)c1
COc1cccc(/C=N/NC(=O)CNC(=O)c2cccs2)c1O
O=C(O)CSc1nnc(COc2cccc3cccnc23)n1-c1cccc(C(F)(F)F)c1
CCCCN(C)C(=O)CCC(=O)NNc1nc2ccccc2c2nc(C)nn12
CCCCOC(=O)Cn1cnc2ccc(Br)cc2c1=O
CCc1ccc2oc(=O)cc(CN3CCOCC3)c2c1
Cc1cccn2c(=O)c(C(=O)NC3CC(C)CC(C)(C)C3)c(O)nc12 (stereo not drawn)
Cc1cccc(NC(=O)C2CCN(S(=O)(=O)c3cccc4nsnc34)CC2)n1
CCOc1ccc(NCc2nnc(SCC(=O)Nc3cc(C)on3)n2-c2ccccc2OC)cc1
CC(=O)Nc1ccc(NC(=O)CSc2ncnn2-c2ccccc2)cc1
COCCNC(=S)N1CCN(C)CC1
C/C(=N\N1CCN(c2ccccc2)CC1)c1ccncc1
COc1ccc(OCC(=O)N/N=C/C(C)=C/c2ccco2)c(Br)c1
COc1ccc(OC)c(/C=N/NC(=O)CNC(=O)c2ccc(S(=O)(=O)N3CCOCC3)cc2)c1
CC(C)(C)n1nnnc1C(c1cccnc1)N1CCN(c2ccccc2)CC1 (stereo not drawn)
Cc1cccc(N2CCN(C(=O)c3ccc(CS(=O)(=O)c4ccccc4C)o3)CC2C)c1 (stereo not drawn)
Cc1ccc(C(O)(C(=O)NNc2ccccn2)c2ccc(C)cc2)cc1
Cc1ccc(C)c(N(C(=O)c2csnn2)C(C(=O)NC2CCCC2)c2cccnc2)c1 (stereo not drawn)
CN(c1cccc(Cl)c1)S(=O)(=O)c1cccc(C(=O)Nc2ccc3c(c2)CCC3)c1
O=C(O)COc1ccc(NC(=O)C(c2ccccc2)c2ccccc2)cc1
Cc1ccc(-n2nnc3c(SCC(=O)NCC4CCCO4)ncnc32)cc1 (stereo not drawn)
CC(=O)c1sc(NC(=O)c2ccc(C)cc2)nc1C
Cc1ccc(CNC(=O)Cc2ccc(-c3ccccc3)cc2)cc1
NCCN1CCN2C(=O)CN(C(=O)c3ccccc3)CC12 (stereo not drawn)
CC(CC(=O)Nc1cc([N+](=O)[O-])ccc1Cl)c1ccccc1 (stereo not drawn)
COc1ccc(N(CC(=O)Nc2ccc(S(=O)(=O)N3CCCC3)cc2)S(C)(=O)=O)cc1OC
COc1ccc(NC(=O)CCN2CCCCCC2)cc1
Cc1ccc(NC(=O)c2ccc(OC(=O)CCN3C(=O)c4ccccc4C3=O)cc2)cc1
Cc1ccc(NC(=O)CSc2nnc(-c3cccs3)n2Cc2ccco2)cc1
COc1ccc(N2CCN(C(=O)CSc3nnc(-c4cccnc4)n3-c3ccccc3)CC2)cc1
COc1cc(S(=O)(=O)N(Cc2cccs2)CC2CCCO2)ccc1-n1cnnn1 (stereo not drawn)
CCOC(=O)c1sc2nc(N3CCOCC3)c3c(c2c1N)CCN(Cc1ccccc1)C3
CCOC(=O)c1c(C)[nH]c(C)c1S(=O)(=O)N(C)CC(=O)N(C)Cc1ccccc1
CCOC(=O)c1c(S(=O)(=O)N2CCN(c3ccc(F)cc3)CC2)c(C)n(C)c1C
C[C@H]1CN([C@@H](C)CO)C(=O)c2cccc(NS(=O)(=O)c3ccc(F)cc3)c2O[C@H]1CN(C)S(=O)(=O)c1cn(C)cn1
Cc1ccc(C(=O)CN2C(=O)C(=O)N(Cc3ccccc3)C2=O)cc1
COc1cccc(/C=C/C(=O)OCC(=O)NCc2ccc(Cl)cc2)c1
O=C(Nc1c(Cl)cccc1Cl)c1cc(-c2ccco2)on1
Cc1ccc(C(=O)NCc2ccco2)cc1Br
Cc1ccc(S(=O)(=O)N(C)C[C@@H]2Oc3ccc(NC(=O)Cn4cnnn4)cc3C(=O)N([C@@H](C)CO)C[C@H]2C)cc1
CCn1c(CNC(=O)Cc2ccc(OC)cc2)nnc1SCC(=O)NC1CCCCC1
CCn1nnnc1SCC(=O)NCc1cccs1
CC(C)CC(=O)Nc1ccccc1N1CCOCC1
Cc1ccccc1-c1ccc(=O)n(CC(=O)Nc2ccc(N3CCOCC3)cc2)n1
